Measured values as given in PubChem BioAssay (NCATS).
Results filed as inconclusive are left out. Where a call stands in place of a potency, no number is given. A number with no mark means an inactive call. Active and inactive are the calls of the source. Calls follow the shape of the dose curve; as a rule, active = well fitted cell-killing curve with a large enough effect; inconclusive = small, poorly fitted or top-dose-only effect, or effect the other way; inactive = flat fitted curve, though single readings scatter.

These compounds were tested on Tov112D (assay: Primary qHTS to identify gynecologic anti-cancer compounds using libraries of approved drugs and bioactive compounds (AID 1345084; also: nearly all actives have a fitted effect of over 55% in size)). Settings: Gynecologic cancer cell panel viability, ATPlite luminescence, 48 h; series mostly up to 57.5 µM.
In short: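 Five-point cytotoxicity, 48 h drug exposure at 37 C, 5% CO2, on cells seeded 16 h beforehand. ATP content read by ATPlite luminescence.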

Row | SMILES | Potency | activity change, negative = cytotoxicity
1 | CC(C)=CCC/C(C)=C/CO[C@@H]1O[C@H](CO[C@@H]2OC[C@](O)(CO)[C@H]2O)[C@@H](O)[C@H](O)[C@H]1O | inactive | –
2 | C[C@]1(OC(=O)/C=C/c2ccc(O)cc2)C[C@@H](O)[C@]2(O)C=CO[C@@H](O[C@@H]3O[C@H](CO)[C@@H](O)[C@H](O)[C@H]3O)C12 (some centres undefined) | inactive | –
3 | CC[C@H]1OC(=O)[C@H](C)C(=O)[C@H](C)[C@@H](OC2O[C@H](C)C[C@H](N(C)C)[C@H]2O)[C@@H](C)C[C@@H](C)C(=O)/C=C/[C@]1(C)O (some centres undefined) | inactive | –
4 | CC1(C)[C@@H]2CC=C(CO[C@@H]3O[C@H](CO[C@@H]4OC[C@H](O)[C@H](O)[C@H]4O)[C@@H](O)[C@H](O)[C@H]3O)[C@H]1C2 | inactive | –
5 | COc1cc(O)cc(C)c1C(=O)O[C@H]1[C@@H](O)[C@@H](n2ccc(=O)[nH]c2=O)O[C@@H]1CO | inactive | –
6 | CCC1OC(=O)C(C)CC(C)C(=O)/C(C)=C/C(C)C(=O)/C=C/C1(C)O (centres undefined) | inactive | –
7 | CC(C)CC(=O)O[C@@H]1O[C@H](CO)[C@@H](O[C@H]2O[C@H](C)[C@@H](N[C@H]3C=C(CO)[C@@H](O[C@H]4O[C@H](CO)[C@@H](O[C@H]5O[C@H](CO)[C@@H](O[C@H]6O[C@H](CO)[C@@H](O)[C@H](O)[C@H]6O)[C@H](O)[C@H]5O)[C@H](O)[C@H]4O)[C@H](O)[C@H]3O)[C@H](O)[C@H]2O)[C@H](O)[C@H]1O | – | -0.277% [at 11.6 µM]
8 | CC1=CCC[C@@H]2[C@@](C)(CCc3ccoc3)[C@H](C(=O)O)CC[C@@]12C | inactive | –
9 | CCN(CCN(C)C)C(=O)CNCc1cc(C(N)=O)ccn1 | inactive | –
10 | O=C(NCC(=O)N1CCCC1)Nc1ccc2ccccc2c1 | inactive | –
11 | NCCCCN(Cc1nc2ccccc2[nH]1)[C@H]1CCCc2cccnc21 | inactive | –
12 | C[C@@H]1O[C@@H](O[C@@H]2[C@@H](O)[C@H](O[C@H]3[C@H](O[C@H]4CC[C@@]5(C)C(CC[C@]6(C)C5CC=C5[C@@H]7CC(C)(C)CC[C@]7(C(=O)O[C@@H]7O[C@H](CO)[C@@H](O)[C@H](O)[C@H]7O)CC[C@]56C)C4(C)C)O[C@H](C(=O)O)[C@@H](O)[C@@H]3O)OC[C@H]2O)[C@H](O)[C@H](O)[C@H]1O (some centres undefined) | – | 6.86% [at 11.6 µM]
13 | O=C(O)C[C@H]1CCC(=O)[C@@H]1C/C=C\CCO | inactive | –
14 | CC(/C=C/C=C(\C)C(=O)O[C@@H]1O[C@H](CO[C@@H]2O[C@H](CO)[C@@H](O)[C@H](O)[C@H]2O)[C@@H](O)[C@H](O)[C@H]1O)=C\C=C\C=C(C)\C=C\C=C(/C)C(=O)O[C@@H]1C[C@](O)(C(=O)O)C[C@@H](O)[C@H]1OC(=O)/C=C/c1ccc(O)c(O)c1 | – | -1.9% [at 11.6 µM]
15 | COc1cc(CC2COC(c3ccc(OC4OC(CO)C(O)C(O)C4O)c(OC)c3)C2CO)ccc1O (centres undefined) | inactive | –
16 | CCC(C)/C=C(C)/C=C/C1=CC2=C(Cl)C(=O)C(C)(O)C(=O)C2(O)C(OC)O1 (centres undefined) | inactive | –
17 | C=C1C[C@H](O)[C@@H](O)[C@@]2(C)C1[C@@H](O)[C@H]1OC(=O)C3[C@@H](C)[C@@H](O)[C@H](O)C2[C@]31C (some centres undefined) | inactive | –
18 | COc1ccc(/C=C/C(N)=O)cc1OC | inactive | –
19 | CC(=O)/C=C/[C@H]1[C@](C)(O)[C@@H](O)[C@H](O)C2C(C)(C)CCC[C@@]21C (some centres undefined) | inactive | –
20 | CC(=O)OC/C(=C/C(=O)O)CC[C@@H]1C(C)=CC(=O)[C@@H]2C(C)(C)CCC[C@@]12C | inactive | –

Row | SMILES | Potency | activity change, negative = cytotoxicity
21 | CC1=CCC[C@@H]2[C@](CCc3ccoc3)(C(=O)O)[C@H](C)CC[C@@]12C | inactive | –
22 | CC(=O)c1ccc(O[C@@H]2O[C@H](CO[C@@H]3OC[C@@H](O)[C@H](O)[C@H]3O)[C@@H](O)[C@H](O)[C@H]2O)cc1 | inactive | –
23 | C=C(C)C(O)COc1ccc(CC(=O)O)cc1 (centres undefined) | inactive | –
24 | N#Cc1cccc(-c2c[nH]c3ncnc(N4CCOCC4)c23)c1 | inactive | –
25 | On1ncc(C2CCNCC2)c1-c1cccc(-c2ccccc2)c1 | inactive | –
26 | COCC1OC(OC(C)(C)C2CCC3(C)C=C(C4CCC5C4(C)CC(O)C4OC(C(C)(C)O)CCC45C)CCC3O2)C(NC(C)=O)C(O)C1O (centres undefined) | inactive | –
27 | CC1CC(=O)C2C(O)(C1)CC(O)C13OC1c1c(O)cccc1C(=O)C23O (centres undefined) | inactive | –
28 | Cc1cccc(NC(=O)CN2CCC(c3ccccn3)CC2)c1 | inactive | –
29 | C[C@@H]1O[C@@H](OC(=O)Cc2ccccc2)[C@H](O)[C@H](O)[C@H]1O | inactive | –
30 | CC(C)c1ccc2c(c1)CCC1[C@](C)(C(=O)O)CCC[C@]21C (some centres undefined) | inactive | –
31 | O=C(O)c1ccc(NC(=O)[C@H](CC2CCCC2)n2cnc(C(F)(F)F)c2)nc1 | inactive | –
32 | C/C(=C/CO)CC[C@H]1[C@]2(C)C[C@H](O)CC(C)(C)[C@H]2CC[C@]1(C)O | inactive | –
33 | O=C(OC[C@H]1O[C@H](O[C@]2(CO)O[C@H](CO)[C@@H](O)[C@@H]2O)[C@H](O)[C@@H](O)[C@@H]1O)c1ccc(O)cc1 | inactive | –
34 | CC(C)C1CCC(C(=O)N[C@@H](Cc2ccccc2)C(=O)O)CC1 (some centres undefined) | inactive | –
35 | C[C@@H]1O[C@@H](OC[C@H]2O[C@@H](OCc3ccccc3)[C@H](O)[C@@H](O)[C@@H]2O)[C@H](O)[C@H](O)[C@H]1O | inactive | –
36 | CCC[C@H](N[C@@H](C)C(=O)N1[C@H](C(=O)O)C[C@@H]2CCCC[C@@H]21)C(=O)O | inactive | –
37 | C=C1C[C@]23C[C@H]1CC[C@H]2[C@]1(C)CC[C@H](O)[C@@](C)(C(=O)O)[C@H]1[C@@H]3C(=O)O | inactive | –
38 | COC(=O)[C@H](O)[C@H]1C(C)(C)[C@H](OC(C)=O)[C@@]2(O)C(=O)[C@]1(C)C1CC[C@]3(C)C(CC(=O)O[C@H]3c3ccoc3)[C@]13O[C@@H]32 (some centres undefined) | inactive | –
39 | COC(=O)C1(C)CCCC2(C)c3ccc(C(C)C)cc3C(O)C(O)C12 (centres undefined) | inactive | –
